Results filed as inconclusive are left out. Entries that show only a call come without a potency. Active and inactive are the calls of the source. Calls come from the whole dose curve; as a rule, active = well fitted cell-killing curve with a large enough effect in the repeat runs; inconclusive = weak or mixed curves, or effect the other way; inactive = flat fitted curve, though single readings scatter.
Test: cAMP Responsive Elements (CRE) small molecule antagonists, cell-based qHTS assay: qHTS cell viability counter screen (AID 2060913); note: nearly all actives have a fitted effect of over 40% in size
Settings: CRE-bla HEK293T viability, CellTiter-Glo luminescence, 5 h; series mostly up to 92.4 µM
Method in brief: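 Viability of NKH477-stimulated (0.25 uM final) CRE-bla HEK293T cells is measured by CellTiter-Glo luminescence following 3 hrs compound exposure at 37 C.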

| SMILES | Potency | viability change, negative = cytotoxic |
| --- | --- | --- |
| CN1CCN(C2Cc3ccccc3Sc3ccc(Cl)cc32)CC1 (stereo not given) | inactive |  |
| O=C(O)C1CCC1 | inactive |  |
| O=C(O)c1ccccc1Cl | inactive |  |
| COc1cc(C(=O)N2CCOCC2)cc(OC)c1OC | inactive |  |
| CCCCCCCCCCCCCCCCCCOS(=O)(=O)O | inactive |  |
| O=C1OC2(c3ccccc31)c1cc(I)c(O)c(I)c1Oc1c2cc(I)c(O)c1I | inactive |  |
| CCOC(=O)C(C)Oc1ccc(Oc2nc3ccc(Cl)cc3o2)cc1 (stereo not given) | inactive |  |
| SC1CCCCC1 | inactive |  |
| CC(C)(O)c1coc(S(=O)(=O)NC(=O)Nc2c3c(cc4c2CCC4)CCC3)c1 | inactive |  |
| CNc1ncnc2nc[nH]c12 | inactive |  |
| CCCN(CCC)C(=O)C(CCC(=O)OCCCN1CCN(CCOC(=O)Cc2c(C)n(C(=O)c3ccc(Cl)cc3)c3ccc(OC)cc23)CC1)NC(=O)c1ccccc1 (stereo not given) | inactive |  |
| Cc1c2oc3c(C)ccc(C(=O)N[C@@H]4C(=O)N[C@H](C(C)C)C(=O)N5CCC[C@H]5C(=O)N(C)CC(=O)N(C)[C@@H](C(C)C)C(=O)O[C@@H]4C)c3nc-2c(C(=O)N[C@@H]2C(=O)N[C@H](C(C)C)C(=O)N3CCC[C@H]3C(=O)N(C)CC(=O)N(C)[C@@H](C(C)C)C(=O)O[C@@H]2C)c(N)c1=O | inactive |  |
| CCCCCCCCCCN | inactive |  |
| CC/C=C\C/C=C\C/C=C\CCCCCCCC(=O)OCC | inactive |  |
| O[C@@H](c1cc(C(F)(F)F)nc2c(C(F)(F)F)cccc12)[C@H]1CCCCN1 | inactive |  |
| CCOC(=O)NNc1nncc2ccccc12 | inactive |  |
| O[C@@H]1CO[C@H]2[C@@H]1OC[C@@H]2O | inactive |  |
| Cc1c(I)c(=O)n(-c2ccccc2)n1C | inactive |  |
| CC(C)=CCC/C(C)=C/C#N | inactive |  |
| CC1(O)CSC(C)(O)CS1 (stereo not given) | inactive |  |

| SMILES | Potency | viability change, negative = cytotoxic |
| --- | --- | --- |
| O=C1NC2NC(=O)NC2N1 (stereo not given) | inactive |  |
| CN=C(NC#N)NCCSCc1nc[nH]c1C | inactive |  |
| CCCCCCC(O)CO (stereo not given) | inactive |  |
| CCc1ccc(O)cc1 | inactive |  |
| Cc1occc1C(=O)Nc1ccc(C(=O)N2CCC(F)(F)/C(=C\C(=O)N3CCC(N4CCCCC4)CC3)c3ccccc32)cc1 | inactive |  |
| NCCCC(O)(P(=O)(O)O)P(=O)(O)O | inactive |  |
| CC(=O)SCC(CC(=O)c1ccc(C)cc1)C(=O)O (stereo not given) | inactive |  |
| OCCSc1ccccc1 | inactive |  |
| CCCCCCCCCCCCCOC(=O)CCSCCC(=O)OCCCCCCCCCCCCC |  | 3.07% [at 18.9 µM] (inactive) |
| Cc1c(N)cccc1Cl | inactive |  |
| CC(=O)CCC=C(C)C | inactive |  |
| c1ccc(-c2ccc(-c3ccccc3)cc2)cc1 |  | 0.929% [at 18.9 µM] (inactive) |
| CC(C)(c1cc(Br)c(O)c(Br)c1)c1cc(Br)c(O)c(Br)c1 | inactive |  |
| CCC(C(=O)NC(=O)NC(C)=O)c1ccccc1 (stereo not given) | inactive |  |
| COc1ccc(N=[N+]([O-])c2ccc(OC)cc2)cc1 | inactive |  |
| CCN(CC)c1ccc(N=Nc2ccccc2)cc1 | inactive |  |
| O=C(Oc1ccccc1)c1ccccc1O | inactive |  |
| O=S(=O)(O)c1cccc(S(=O)(=O)O)c1 | inactive |  |
| C#C[C@]1(O)CC[C@H]2[C@@H]3CCC4=CC(=O)CC[C@@H]4[C@H]3CC[C@@]21CC | inactive |  |
| CCOC(=O)CCC(=O)OCC | inactive |  |
